Assay [1] is described as follows: qHTS assay to identify small molecule agonists of the estrogen receptor alpha (ER-alpha) signaling pathway in the presence of an antagonist - cell viability counter screen (AID 1259386).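 Further: cells exposed to compounds for 22 h at 37 °C before the viability read; nearly all actives have a fitted effect of over 30% in size.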 Further: potency means the concentration at half of the fitted maximal effect. The gist of the method:
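Read-out: CellTiter-Fluor fluorescence after 1hr reagent incubation, measured in the same wells as the luciferase readout. VM7Luc4E2 cells were exposed to 15 compound concentrations with 10.0nM ICI-182,780 for 22hr at 37C.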
On the technique in general: qHTS replaces the single test concentration by a dilution series.

Assay [2] deals with Progesterone receptor (Homo sapiens) (UniProt P06401). As to the kind of experiment: qHTS assay to identify small molecule agonists of the progesterone receptor (PR) signaling pathway (AID 1346784; calls by dose curve; further: nearly all actives have a fitted effect of over 30% in size). The gist of the method: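 Compounds were tested for PR agonism in HEK 293T cells bearing a beta-lactamase gene under UAS control. Treatment lasted 16 hr at 37C; signal came from fluorescence of a FRET substrate.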
Sequence of Progesterone receptor (Homo sapiens) (P06401 whole entry, looked up): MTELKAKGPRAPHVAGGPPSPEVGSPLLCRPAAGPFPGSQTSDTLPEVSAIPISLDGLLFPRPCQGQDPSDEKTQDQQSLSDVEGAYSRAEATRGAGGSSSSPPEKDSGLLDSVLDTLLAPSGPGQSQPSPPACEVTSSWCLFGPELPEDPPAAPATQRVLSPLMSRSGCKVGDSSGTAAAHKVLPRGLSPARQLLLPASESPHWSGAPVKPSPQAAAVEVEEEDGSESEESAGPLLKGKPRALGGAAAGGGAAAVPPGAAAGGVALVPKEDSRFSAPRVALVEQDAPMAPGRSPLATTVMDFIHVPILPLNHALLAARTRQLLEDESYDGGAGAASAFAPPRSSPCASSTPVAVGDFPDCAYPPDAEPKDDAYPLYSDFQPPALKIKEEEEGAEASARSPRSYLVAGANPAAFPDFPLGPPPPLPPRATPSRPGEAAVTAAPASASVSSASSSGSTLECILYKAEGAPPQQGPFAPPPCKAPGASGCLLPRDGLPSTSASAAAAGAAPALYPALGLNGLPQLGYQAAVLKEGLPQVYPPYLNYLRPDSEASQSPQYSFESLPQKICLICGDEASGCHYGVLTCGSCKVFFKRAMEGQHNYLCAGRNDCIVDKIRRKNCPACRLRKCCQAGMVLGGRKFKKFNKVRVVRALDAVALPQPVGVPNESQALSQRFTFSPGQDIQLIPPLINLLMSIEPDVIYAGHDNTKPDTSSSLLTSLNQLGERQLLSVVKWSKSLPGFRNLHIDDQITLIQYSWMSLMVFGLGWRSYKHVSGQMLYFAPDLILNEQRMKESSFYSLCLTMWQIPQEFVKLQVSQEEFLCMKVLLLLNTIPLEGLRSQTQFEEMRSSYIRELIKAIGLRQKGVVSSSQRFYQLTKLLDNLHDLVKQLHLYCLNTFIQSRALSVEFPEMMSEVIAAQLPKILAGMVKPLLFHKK

Assay [3] in a line: qHTS assay to identify small molecule antagonists of the progesterone receptor (PR) signaling pathway - cell viability counter screen (AID 1346798). Further: nearly all actives have a fitted effect of over 50% in size. Further: potency means the concentration at half of the fitted maximal effect. The gist of the method:
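Following a 4 hr attachment, PR-UAS-bla HEK293T cells in charcoal-stripped FBS medium were exposed to compounds with R5020 for 16 hr; CellTiter-Glo was added and luminescence read after 30 min at room temperature.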

Assay [4] in a line: qHTS assay to identify small molecule agonists of the progesterone receptor (PR) signaling pathway - cell viability counter screen (AID 1346799; calls by dose curve; further: nearly all actives have a fitted effect of over 45% in size; further: potency means the concentration at half of the fitted maximal effect). The gist of the method: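 Here, 3,000 PR-UAS-bla HEK293T cells per well were treated with compounds for 16 hr after a 6 hr preincubation at 37C and 5% CO2; cell viability is the CellTiter-Glo luminescence signal.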
A short description of assay [5]: qHTS assay to identify small molecule antagonists of the TGF-beta/Smad signaling pathway - cell viability counter screen (AID 1346824). Further: nearly all actives have a fitted effect of over 50% in size. Further: potency means the concentration at half of the fitted maximal effect. The procedure, abridged: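 Cytotoxicity counter-screen run in the same wells as the beta-lactamase Smad reporter read: CellTiter-Glo luminescence after 30 min at room temperature. HEK 293T SBE-bla cells had 5 hr compound exposure at 37 C with TGF-beta1 (0.25 ng/mL stock).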

The nature of assay [6]: qHTS assay to identify small molecule agonists of the TGF-beta/Smad signaling pathway - cell viability counter screen (AID 1346829). Further: top concentration of the series differs between compounds; nearly all actives have a fitted effect of over 45% in size. The procedure, abridged: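 Luminescence from CellTiter-Glo, read after a 30 min room-temperature incubation, gives cell viability of SBE-bla HEK 293T cells treated 5 hr with compounds at 37 C.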
Assay [7] in a line: qHTS assay to identify small molecule agonists of the TGF-beta/Smad signaling pathway (AID 1346859; active means well fitted activation curve with a large enough effect in the signal ratio in the repeat runs, not every such curve was filed as active; the % refers to the signal ratio; further: series mostly up to about 77 µM). The procedure, abridged:
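Each well held 4,000 SBE-bla HEK 293T cells incubated overnight before compound addition; 5 hr later the cleavable FRET substrate went on for 2 hr at room temperature, and fluorescence was read at two emissions.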

A short description of assay [8]: Human pregnane X receptor (PXR) small molecule agonists, qHTS cell viability counter screen (AID 1346977). Further: nearly all actives have a fitted effect of over 50% in size. Further: potency means the concentration at half of the fitted maximal effect. The gist of the method: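 Tox21 qHTS format; PXR-Luc HepG2, 2,000/well, charcoal-stripped FBS 5%. Cpd exposure 24hr. Read: CellTiter-Fluor fluorescence, multiplexed with luciferase.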
A short description of assay [9]: Caspase-3/7 induction in HepG2 cells by small molecules, qHTS assay (AID 1346978). Further: nearly all actives have a fitted effect of over 15% in size. The gist of the method:
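Caspase-3/7 induction was measured by Caspase-Glo 3/7 luminescence (30 min, room temperature) after a 17 hr compound exposure of wild-type HepG2 cells seeded at 2,000 per well and pre-incubated 5 hr.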

Assay [10] in a line: Caspase-3/7 induction in CHO-K1 cells by small molecules, qHTS cell viability counter screen (AID 1346979). Further: nearly all actives have a fitted effect of over 35% in size. Further: potency means the concentration at half of the fitted maximal effect. The gist of the method: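 CellTiter-Fluor viability check, qHTS format: wild-type CHO-K1, 16hr compound treatment, 1hr reagent incubation, fluorescence read.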
Assay [11] in a line: Caspase-3/7 induction in CHO-K1 cells by small molecules, qHTS assay (AID 1346980). Further: nearly all actives have a fitted effect of over 15% in size. Further: potency means the concentration at half of the fitted maximal effect. The gist of the method: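 Luminescent Caspase-Glo 3/7 read (30min, room temperature) quantified apoptosis induction. Cells were wild-type CHO-K1, treated with compound for 17hr at 37 C and 5% CO2.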
Assay [12] can be described thus: Caspase-3/7 induction in HepG2 cells by small molecules, qHTS cell viability counter screen (AID 1346981). Further: series mostly up to about 92 µM; nearly all actives have a fitted effect of over 30% in size. The procedure, abridged:
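Fluorescence read-out of live-cell protease activity (CellTiter-Fluor) after 1 hr with reagent. This was measured in the same wells as the caspase-3/7 luminescence, on HepG2 cells exposed to DMSO-dissolved compounds for 16 hr at 37 C.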

The target in assay [13] is Thyrotropin-releasing hormone receptor (Homo sapiens) (UniProt P34981). Put plainly: qHTS assay to identify small molecule antagonists of the thyrotropin-releasing hormone receptor (TRHR) signaling pathway (AID 1346877; active means well fitted inhibition curve with a large enough effect in the repeat runs, not every such curve was filed as active; further: series mostly up to about 51 µM). The procedure, abridged: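 HEK293/TRHR cells, 18 h, 37 °C; Ca2+ dye 2 h; cpd 5 min RT; TRH 1 nM final; fluorescence read 3 min, 1 s intervals; 15 concs, triplicate.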
Sequence of Thyrotropin-releasing hormone receptor (Homo sapiens) (P34981 whole entry, looked up): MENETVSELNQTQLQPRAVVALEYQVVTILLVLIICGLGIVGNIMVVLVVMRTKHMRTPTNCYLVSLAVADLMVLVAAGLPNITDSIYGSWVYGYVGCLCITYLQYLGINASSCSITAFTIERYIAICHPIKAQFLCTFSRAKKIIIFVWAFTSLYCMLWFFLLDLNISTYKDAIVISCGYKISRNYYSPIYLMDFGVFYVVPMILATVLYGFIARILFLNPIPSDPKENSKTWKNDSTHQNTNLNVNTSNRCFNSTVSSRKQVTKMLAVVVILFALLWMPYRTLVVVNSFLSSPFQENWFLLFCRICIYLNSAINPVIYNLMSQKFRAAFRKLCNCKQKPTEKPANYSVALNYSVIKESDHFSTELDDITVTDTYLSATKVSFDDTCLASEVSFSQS

The target is the same in assay [14]. Put plainly: qHTS assay to identify small molecule agonists of the thyrotropin-releasing hormone receptor (TRHR) signaling pathway (AID 1346891; calls by dose curve; further: series mostly up to about 58 µM). The procedure, abridged:
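Screening of agonists relied on calcium signalling in HEK293 cells expressing human TRHR: dye loading 2 h at 37 °C preceded compound addition and a 3-min fluorescence time course.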

For assay [15], the target named is Nuclear receptor subfamily 1 group I member 2 (Homo sapiens) (UniProt O75469). Put plainly: CYP3A4 induction through human pregnane X receptor (PXR) by small molecules, qHTS assay (AID 1346984). Further: nearly all actives have a fitted effect of over 40% in size. Further: potency means the concentration at half of the fitted maximal effect. The procedure, abridged: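 HepG2-derived DPX-2 line carrying PXR plus a CYP3A4-promoter luciferase reporter; cells plated 5 hr, compound-exposed 24 hr at 37C. CYP3A4 activity probed with 3uM (final) Luciferin-IPA for 3hr, then luciferase read after One-Glo.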
Sequence of Nuclear receptor subfamily 1 group I member 2 (Homo sapiens) (O75469 whole entry, looked up): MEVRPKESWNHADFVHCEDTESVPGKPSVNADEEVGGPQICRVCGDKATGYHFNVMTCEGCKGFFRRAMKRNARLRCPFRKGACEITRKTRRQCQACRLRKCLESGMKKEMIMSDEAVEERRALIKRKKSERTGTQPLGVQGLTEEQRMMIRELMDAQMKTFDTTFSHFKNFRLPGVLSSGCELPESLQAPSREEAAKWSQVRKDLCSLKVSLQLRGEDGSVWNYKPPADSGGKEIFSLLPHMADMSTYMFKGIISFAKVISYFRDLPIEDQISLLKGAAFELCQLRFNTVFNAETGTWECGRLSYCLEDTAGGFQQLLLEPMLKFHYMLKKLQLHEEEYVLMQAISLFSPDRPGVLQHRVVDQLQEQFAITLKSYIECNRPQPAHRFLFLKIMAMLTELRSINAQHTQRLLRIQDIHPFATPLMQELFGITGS

Assay [16] has the same target. As to the kind of experiment: Human pregnane X receptor (PXR) activation by small molecules, qHTS assay (AID 1346985). Further: nearly all actives have a fitted effect of over 40% in size. Further: potency means the concentration at half of the fitted maximal effect. The procedure, abridged:
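DPX-2 cells (HepG2 co-transfected with a PXR response element and a CYP3A4-promoter luciferase construct) were seeded at 2,000 per well, rested 5 hr at 37C, then exposed to DMSO-dissolved compounds for 24 hr. Activation was read as luciferase luminescence.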

Assay [17] shares this target. Put plainly: Human pregnane X receptor (PXR) small molecule agonists, qHTS assay (AID 1346982). Further: nearly all actives have a fitted effect of over 35% in size. Further: potency means the concentration at half of the fitted maximal effect. The procedure, abridged:
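HepG2 PXR-Luc reporter line, 5% charcoal-stripped FBS; 5 hr pre-incubation, compound (DMSO) 24 hr at 37 C/5% CO2; ONE-Glo 30 min RT; luminescence read-out.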

Assay [18] concerns the target Cytochrome P450 2D6 (Homo sapiens) (UniProt P10635). Put plainly: Cytochrome P450 Family 2 Subfamily D Member 6 (CYP2D6) small molecule antagonists: luciferase reporter qHTS assay (AID 1671196). Further: nearly all actives have a fitted effect of over 50% in size. Further: potency means the concentration at half of the fitted maximal effect. The procedure, abridged:
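Luminogenic proluciferin substrate, CYP2D6 enzyme; 10 min RT preincubation with compound, NADPH regeneration system added, 1 h RT. Stop/detection reagent, 20 min RT, luminescence read (RLU). Signal proportional to CYP activity.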
On the technique in general: A reporter such as luciferase makes a cellular process visible.

Assay [19] deals with Progesterone receptor (Homo sapiens) (UniProt P06401). Put plainly: qHTS assay to identify small molecule antagonists of the progesterone receptor (PR) signaling pathway (AID 1346795; active means well fitted inhibition curve with a large enough effect in the signal ratio in the repeat runs, not every such curve was filed as active; the % refers to the signal ratio; further: potency means the concentration at half of the fitted maximal effect). The gist of the method:
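In HEK293T cells bearing the PR-UAS-bla reporter, compound effects on promegestone-driven (1 nM) beta-lactamase expression are assessed after 16 hr using a fluorescent FRET substrate incubated 2 hr at room temperature.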

Values without a mark were called inactive. Records with an inconclusive call do not appear. Calls of active or inactive are those of the source. Unless noted, the call rests on the fitted dose curve; in most records, active means well fitted curve in the direction sought with a large enough effect in the repeat runs; inconclusive means weak or mixed curves; inactive means no such curve, though single readings can be large; an effect the other way counts as inactive or inconclusive.

Sequence of Cytochrome P450 2D6 (Homo sapiens) (P10635 whole entry, looked up): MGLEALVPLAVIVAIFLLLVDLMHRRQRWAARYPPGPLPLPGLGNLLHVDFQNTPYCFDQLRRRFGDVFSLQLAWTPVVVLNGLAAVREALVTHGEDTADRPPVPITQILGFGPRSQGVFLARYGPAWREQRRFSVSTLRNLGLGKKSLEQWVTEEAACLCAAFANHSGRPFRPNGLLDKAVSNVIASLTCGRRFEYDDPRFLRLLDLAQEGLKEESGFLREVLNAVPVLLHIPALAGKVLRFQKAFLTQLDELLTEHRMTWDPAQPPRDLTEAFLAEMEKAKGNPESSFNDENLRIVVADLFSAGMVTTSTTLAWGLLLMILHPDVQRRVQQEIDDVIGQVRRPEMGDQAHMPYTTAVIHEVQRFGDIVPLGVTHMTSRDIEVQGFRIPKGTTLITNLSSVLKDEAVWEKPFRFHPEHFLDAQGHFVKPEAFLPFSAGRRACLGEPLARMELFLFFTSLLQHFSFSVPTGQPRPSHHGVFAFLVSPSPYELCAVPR

For `CC(=O)c1ccc([N+](=O)[O-])cc1`, the Potency result in assay [1], in assay [2], in assay [3], in [4], in assay [5] and in assay [6] was “inactive” each time. The Potency entry in assay [7], in assay [8], in assay [9], in assay [10], in assay [11] and in [12] was “inactive” throughout.

`O=C1c2ccccc2C(=O)C1c1ccc(Br)cc1`: the Potency entry in assay [1], in [2], in assay [3], in assay [4], in assay [5] and in assay [6] was “inactive” throughout. Moreover, the Potency entry in assay [7], in assay [14], in assay [8], in assay [9] and in assay [11] was “inactive” throughout. In assay [13], the compound was called inactive. Besides, the Potency is 25.1 µM (active) in [15] and 7.08 µM (active) in assay [16].

For `Cc1ccc(Cl)c(Nc2ccccc2C(=O)O)c1Cl`, the Potency result in [1], in assay [2], in [4], in assay [5], in assay [6] and in [14] was “inactive” each time. The Potency entry in assay [8], in assay [9], in assay [10], in assay [11], in assay [12] and in [17] was “inactive” in each case. The Potency result in assay [15], in [16] and in [18] was “inactive” throughout. The call in [13] was inactive.

For `Brc1cc2ccccc2c2ccccc12`, the Potency entry in assay [1], in assay [2], in [3], in assay [5], in assay [6] and in assay [7] was “inactive” each time. Besides, the Potency entry in assay [14], in assay [8], in [9], in assay [10], in assay [11] and in [12] was “inactive” each time. Moreover, the Potency entry in assay [18] is “inactive”. In addition, in assay [13], the compound was classed as inactive.

`COc1ccccc1NC(=O)c1cc2ccccc2cc1O`: the Potency result in assay [1], in assay [7], in assay [9], in assay [11], in assay [12] and in assay [18] was “inactive” throughout. The Potency in assay [19] is 24.3 µM (active); in assay [5] it was 49 µM (active); in [17], 24.3 µM (active).

For `CN1CCCC(CC2c3ccccc3Sc3ccccc32)C1` (stereo not given), the Potency entry in assay [1], in assay [2], in [5], in assay [6], in assay [7] and in assay [14] was “inactive” each time. Further, the Potency entry in [11], in assay [12], in assay [17] and in assay [16] was “inactive” each time. Besides, the Potency in assay [3] was 18.8 µM (active); in assay [4], 18.8 µM (active); in [8], 29.8 µM (active); in assay [18] it was 0.389 µM (active). Further, in assay [13], the compound was called inactive.

For the compound `COc1ccccc1Oc1c(NS(=O)(=O)c2ccc(C(C)(C)C)cc2)nc(-c2ncccn2)nc1OCCO`, the Potency result in [1], in [2], in assay [3], in [4], in assay [5] and in assay [6] was “inactive” each time. Moreover, the Potency entry in [14] and in assay [9] was “inactive” throughout. Further, the compound was classed as inactive in assay [13].

`CCCCC(CC)COP(=O)(O)O` (stereo not given): the Potency result in [1], in assay [2], in [4], in [5], in assay [6] and in [7] was “inactive” each time. Also, the Potency result in assay [8], in [9], in [10], in assay [11] and in assay [18] was “inactive” each time.

On to `CCOc1cccc(-n2cc(C(=O)N3CCN(c4cc(C(=O)O)c5ccccc5c4)CC3)nc2-c2ccc(C)cc2)c1`, for which the Potency entry in assay [1], in [2], in assay [5], in assay [9] and in assay [12] was “inactive” throughout. Moreover, the Potency in assay [10] and in assay [11] was 58.3 µM (active) throughout.

As for `N#[N+]c1ccc2c(S(=O)(=O)[O-])cccc2c1O`, the Potency in assay [1] is 43.3 µM (active); in [18], 31.7 µM (active). Moreover, the Potency entry in assay [2], in [4], in [5], in assay [6], in assay [7] and in assay [14] was “inactive” in each case. Besides, the Potency result in assay [9], in assay [11], in assay [12] and in assay [17] was “inactive” each time. Moreover, the result in assay [13] was inactive.

The record behind these values is PubChem BioAssay (Tox21).
